Results on 46 compounds are retold here after ChEMBL document CHEMBL4808148, “HDAC6 screening dataset using tau-based substrate in an enzymatic assay yields selective inhibitors and activators” (2021).

Test [1] deals with T1, Protein deacetylase HDAC6 (Homo sapiens) (UniProt Q9UBN7).
T1 sequence (whole entry): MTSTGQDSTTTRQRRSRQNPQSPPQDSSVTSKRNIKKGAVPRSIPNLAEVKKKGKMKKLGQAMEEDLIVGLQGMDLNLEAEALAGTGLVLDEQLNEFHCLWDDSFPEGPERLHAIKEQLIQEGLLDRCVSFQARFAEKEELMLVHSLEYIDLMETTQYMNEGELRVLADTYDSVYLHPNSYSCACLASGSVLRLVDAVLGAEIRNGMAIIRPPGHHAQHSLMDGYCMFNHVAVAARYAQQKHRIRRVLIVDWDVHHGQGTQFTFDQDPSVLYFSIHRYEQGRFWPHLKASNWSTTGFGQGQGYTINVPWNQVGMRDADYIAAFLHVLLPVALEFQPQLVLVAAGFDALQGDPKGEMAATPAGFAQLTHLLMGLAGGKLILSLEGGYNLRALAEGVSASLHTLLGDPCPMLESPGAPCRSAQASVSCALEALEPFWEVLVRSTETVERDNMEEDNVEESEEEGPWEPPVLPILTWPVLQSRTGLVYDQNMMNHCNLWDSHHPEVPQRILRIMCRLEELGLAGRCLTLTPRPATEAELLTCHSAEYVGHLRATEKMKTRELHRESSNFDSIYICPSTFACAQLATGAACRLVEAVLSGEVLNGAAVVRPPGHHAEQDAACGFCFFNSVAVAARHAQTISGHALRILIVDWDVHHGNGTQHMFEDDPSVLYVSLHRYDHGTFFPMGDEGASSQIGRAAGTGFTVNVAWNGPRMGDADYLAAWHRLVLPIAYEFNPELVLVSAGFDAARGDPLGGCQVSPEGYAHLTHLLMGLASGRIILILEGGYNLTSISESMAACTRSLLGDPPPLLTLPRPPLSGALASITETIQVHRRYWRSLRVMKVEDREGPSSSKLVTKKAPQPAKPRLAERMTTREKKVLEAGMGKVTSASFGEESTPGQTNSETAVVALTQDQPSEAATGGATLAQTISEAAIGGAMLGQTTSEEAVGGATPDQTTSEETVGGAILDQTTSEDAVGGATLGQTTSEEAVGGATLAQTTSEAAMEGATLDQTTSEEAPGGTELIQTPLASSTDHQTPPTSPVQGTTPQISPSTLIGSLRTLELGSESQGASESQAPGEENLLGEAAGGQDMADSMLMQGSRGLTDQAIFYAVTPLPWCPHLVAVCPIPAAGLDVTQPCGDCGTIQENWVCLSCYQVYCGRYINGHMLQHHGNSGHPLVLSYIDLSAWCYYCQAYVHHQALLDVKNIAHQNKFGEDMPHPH
To be noted: at 10 µM.

For test [2], the target named is Protein deacetylase HDAC6 (Homo sapiens) (UniProt Q9UBN7). As to conditions: at 10 µM. The source holds these as a separate data set.

Hit rate of the full screen: of about 5,600 compounds, about 150 (2.7%) showed an effect of 50% or more. This is one part of a sample in which strong results are shown more often than they occur.

The term inhibition denotes the change of the read-out against control, counted positive when it falls. As for `COc1ccccc1N1CCN(CC(O)COc2cc(OC)c(OC)c(OC)c2)CC1` (stereo unspecified), in test [1], the inhibition turned out to be -4.5%.
The same measure, in the same setting: the value for `O=C(CCCCCN1C(=O)c2cccc3cccc(c23)C1=O)NO` was 98.7%; that for `COc1cc(C(=O)N(CCC2CCCN2C)C/C(C)=C/c2ccccc2F)cc(OC)c1OC` (stereo unspecified) was -2.86%.
Still for that read-out and setting: the value for `O=C(/C=C/c1ccccc1)NC(NC(=S)Nc1ccc(Cl)cc1)C(Cl)(Cl)Cl` (stereo unspecified) was -0.27%.
On to `CCCC(=O)N1CCCN(c2nc(N)c3cc(OC)c(OC)cc3n2)CC1`, for which the inhibition in test [1] stood at 15.5%.
Take `CC(=O)NC[C@H]1CN(c2ccc(N3CCN(C(=O)CO)CC3)c(F)c2)C(=O)O1`: in test [1], the inhibition is -2.46%.
For `COc1ccc(OCC2c3cc(OC)c(OC)cc3CCN2C(=O)c2cccc(Cl)c2)cc1` (stereo unspecified), in test [1], the inhibition was -0.3%.
For the compound `CC(C)[C@@H](CS(=O)(=O)C(C)C)N1C(=O)[C@@](C)(CC(=O)O)C[C@H](c2cccc(Cl)c2)[C@H]1c1ccc(Cl)cc1`, the inhibition in test [1] was found to be -1.54%.
As for `O=C(CCCCCCC(=O)Nc1cccnc1)NO`, the inhibition in test [1] is 98.1%.
Still for that read-out and setting: the value for `CC(C)(CC(=O)N1CCCC1)NCC(=O)N1C[C@@H](F)C[C@H]1C#N` was 1.6%.
The same measure, in the same setting: with `NC(=O)c1cccnc1` the figure was 9.25%; with `O=C(Nc1c(-c2cccs2)nc2ccccn12)c1ccc(Cl)cc1`, -6.19%; with `Cc1cc(C(=O)N2Cc3cnn(C)c3Nc3ccccc32)ccc1CNC(=O)N1CCC[C@H]1C(=S)N1CCCN(C)CC1`, -1.87%.
On to `CN(C)c1ccc2c(c1)Sc1cc(N(C)C)ccc1N2`, for which the inhibition in test [1] is 32.3%.
The same measure, in the same setting: with `Nc1nncs1` the figure was 60.9%; with `O=C(Cc1ccc(-c2ccccc2)cc1)Nc1ccccn1`, 44.2%; with `CC[C@]1(O)C[C@@H]2CN(CCc3c([nH]c4ccccc34)[C@@](C(=O)OC)(c3cc4c(cc3OC)N(C)[C@H]3[C@@](O)(C(N)=O)[C@H](O)[C@]5(CC)C=CCN6CC[C@]43[C@@H]65)C2)C1`, -4.06%.
hemin, CHEMBL5308479: the inhibition in test [2] amounted to 13.1%.
With `COc1ccc(Cl)c(Nc2nc3ccccc3nc2NS(=O)(=O)c2cccc(NC(=O)C(C)(C)N)c2)c1`, in test [1], the inhibition is -9.43%.
Same read-out and setting: with `Cc1ccc(-c2cn3c4c(sc3n2)CCCC4)cc1` the figure was 95.1%.
Still for that read-out and setting: the value for `O=C(N/N=C/c1ccc(O)c(O)c1)c1cc2ccccc2cc1O` was 32.8%; that for `O=S(=O)(NCCCCCCc1ccccc1)c1cccc2c(Cl)cccc12` was -3.75%.
Consider `Cc1ccc2[nH]c(=O)c(C3=NN(C(=O)CCC(=O)O)C(c4ccc(Br)cc4)C3)c(-c3ccccc3)c2c1` (stereo unspecified), for which the inhibition in test [1] is -0.13%.
In the case of `FC(F)(F)c1cccc(-c2noc(-c3cc(-c4ccccc4)c(C(F)(F)F)s3)n2)c1`, in test [1], the inhibition was found to be -4.64%.
`N#C/C(=C\c1ccc(O)c(O)c1)C(=O)NCCCc1ccccc1`: the inhibition in test [1] is 17.5%.
Same read-out and setting: with `C[C@H](NCc1ccc(OCc2cccc(F)c2)cc1)C(N)=O` the figure was 88.8%.
Still for that read-out and setting: with `O=C1Nc2cc(Br)ccc2/C1=C1/Nc2ccccc2/C1=N\O` the figure was 2.55%.
As to `CC(C(=O)O)c1ccc2c(c1)CC(=O)c1ccccc1S2` (stereo unspecified), the inhibition in test [1] was -3.15%.
`N#Cc1ccc(-c2ccc(S(=O)(=O)Nc3cccc(N)n3)cc2)cc1`: the inhibition in test [1] is 2.23%.
The same measure, in the same setting: the value for `CN[C@@H](C)C(=O)N[C@H](C(=O)N1CCC[C@H]1C(=O)Nc1sc(-c2ncco2)nc1-c1ccccc1)C1CCCCC1` was -6.76%.
`Cc1ccc(C(=O)Cn2c3c(sc2=N)CCCC3)cc1`: in test [1], the inhibition was 85.8%.
Take `O=c1c(O)c(-c2cc(O)c(O)c(O)c2)oc2cc(O)cc(O)c12`: the inhibition in test [1] was 6.61%.
In the case of `O=C(O)c1ccc2c(c1)nc(Nc1cccc(Cl)c1)c1ccncc12`, in test [1], the inhibition was -4.86%.
Same read-out and setting: the value for `CNC(=O)O[C@H]1COc2ccc(N3CCN(C4COC4)CC3)cc2[C@@H]1NC(=O)c1ccc(F)cc1` was -3.83%; that for `O=C1c2cccc(O)c2C(=O)c2c(O)cccc21` was -4.52%.
On to `Cc1ccnc(NS(=O)(=O)c2ccc(N)cc2)n1`, for which the inhibition in test [1] was -3.6%.
Still for that read-out and setting: the value for `Cc1cc(C)c(N(Cc2ccccc2)S(=O)(=O)c2ccc(OCCNC(=O)c3cc4ccccc4o3)cc2)c(C(=O)NO)c1` was -0.11%; that for `Cc1ccc(NC2=CC(=O)c3sc(C)nc3C2=O)cc1` was 58.6%; that for `N[C@@H](CCC(=O)O)C(=O)O` was -3.62%.
Still for that read-out and setting: the value for `CSc1cc2c(cc1C(F)(F)F)N(C(=O)Nc1cccnc1)CC2` was 1.32%.
Regarding BISMUTH SUBGALLATE, CHEMBL1592101, the inhibition in test [2] was -3.52%.
Turning to `C#Cc1cccc(Nc2ncnc3cc(OCCOC)c(OCCOC)cc23)c1`, the inhibition in test [1] was 1.06%.
On to `CCOC(=O)c1cc2ccc(O)cc2oc1=O`, for which the inhibition in test [1] is 86.3%.
In the case of `COc1ccc(/C=C/C(=O)/C=C(O)/C=C/c2ccc(OC)c(OC)c2)cc1OC`, in test [1], the inhibition came out at 4.07%.
On the same count and under the same terms, the value for `N#Cc1c(N)nc(SCc2ncc[nH]2)c(C#N)c1-c1ccc(O)cc1` was 4.89%.
In the case of `CSc1ccc(OCc2ncc([N+](=O)[O-])n2C)cc1`, in test [1], the inhibition was 20.2%.
